# Screening results from PubChem BioAssay.
# Spn PMK inh = S. pneumoniae PMK inhibitors, primary screen, biochemical, mevalonate pathway, pilot trial included. phosphomevalonate kinase (Streptococcus pneumoniae D39). 0.49% of 65,000 active. inhibition, % at 10 µM. AID 539, 2006. purified PMK, PK/LDH-coupled NADH absorbance 340 nm;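 active = top-ranked compounds by inhibition in the single 10 µM screen, taking a fixed number of the strongest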;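 also: 0% = full reaction with DMSO carrier and 100% = background rate without enzyme reaction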
# NADH enzymes = inhibitors of PK/LDH coupling enzymes, profiling panel, artefact control, biochemical, MLSMR library | coupled PK/LDH NADH assays, four targets | 0.02% of 65,000 active | IC50, µM (titrated, usually from 10 µM), for the others: at the highest dose inhibition;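 active = single-dose screening hits from any of four coupled enzyme assays that gave an IC50 when retested across doses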;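 also: the DPM-DC format reads NADH fluorescence rather than 340 nm absorbance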
# Autofluor 339 = intrinsic fluorescence of library compounds, ex339/em460 – biochemical, MLSMR library, data from DPM-DC assay, artefact control, profiling panel. compound autofluorescence, ex339/em460 nm, NADH buffer; active compounds read high; 1 = no-compound wells, NADH background. fluorescence fold increase at 10 µM. 5.5% of 65,000 active. AID 709, 2007;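 active = at 10 µM, mean starting fluorescence two-fold or more over control wells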;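 also: signal is the first read of a kinetic run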
# Spn MK inh = S. pneumoniae MK inhibitors, primary screen, biochemical, PK/LDH-coupled NADH absorbance; inhibition, % at 10 µM; AID 555, 2006; 0.48% of 65,000 active; mevalonate kinase [Streptococcus pneumoniae D39]; purified MK, PK/LDH-coupled NADH absorbance 340 nm;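 active = ranked among the strongest by inhibition in the single 10 µM screen, a fixed top-ranked set picked for dose follow-up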
# A340 absorber = compound light absorbance at 340 nm, profiling panel, artefact control, biochemical, MLSMR library, data from PS, PMK, MK assays | fold change at 10 µM | compound absorbance at 340 nm, fold over control | AID 708, 2007 | 65,000 tested, under 10 active;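 active = at 10 µM dose, initial 340 nm absorbance at least 2 fold that of control wells; inactive = change under 2 fold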;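 also: initial absorbance extrapolated from kinetic A340 decline of NADH oxidation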
# DPM-DC inhibit = S. pneumoniae DPM-DC inhibitors, primary screen, biochemical, PK/LDH-coupled NADH fluorescence; purified DPM-DC; calls only at 10 µM; 0.49% of 65,000 active; AID 556, 2006;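 active = the 320 compounds with the highest percent inhibition in the single-dose primary screen, excluding strongly autofluorescent ones, cut at about 32% in these data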;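 also: kinetic rate of NADH fluorescence loss reporting ADP formed by the decarboxylase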
# * hit, by the source's call; i = inactive; . = not tested or not shown; + = active, no number. In the library only some 6.8% were active in any assay of this set; here they are far more common.
SMILES,Spn PMK inh,NADH enzymes,Autofluor 339,Spn MK inh,A340 absorber,DPM-DC inhibit
Cc1cccc(CN(C)CCc2ccccn2)c1,0,15%,1.1,44*,1.1,i
CCOC(=O)c1cc2sccc2n1CC(=O)c1ccc2c(c1)OCCO2,12,5%,1,3,1,i
COCCCNC(=O)CN(C1CCCCC1)S(=O)(=O)c1ccc(C)cc1,30*,11%,1.1,2,1,i
COC(=O)c1[nH]c2cccc(OC)c2c1NC(=O)CN1CCOCC1,0,3%,2.9*,2,1.1,i
COc1ccc(C2(O)CCN(CCCCOc3ccccc3)CC2)cc1,10,4%,1.1,2,1,i
COC(=O)c1ccc(OC(=O)C2CC(=O)N(c3ccc(C)cc3C)C2)cc1 (configuration not stated),2,2%,1.1,4,1,i
COC(=O)c1cc(COc2ccc3c4c(c(=O)oc3c2)CCCC4)c(C)o1,3,2%,2.2*,1,1.1,.
Cc1ccc(S(=O)(=O)N(Cc2cc3cc4c(cc3[nH]c2=O)OCCO4)CC2CCCO2)cc1 (configuration not stated),2,4%,3.5*,6,1.1,.
COc1ccc(NC(=O)C(C)Oc2ccc(/C(C)=N\O)cc2)cc1 (configuration not stated),5,2%,1,2,0.98,i
COc1ccc(C2C(C(=O)N3CCOCC3)=C(C)NC3=C2C(=O)CC(C)(C)C3)c(OC)c1 (configuration not stated),3,4%,4.8*,4,1.1,.
Cc1nn(-c2ccccn2)c2c1-c1nc(N)ncc1CC2,7,4%,3.6*,0,1,.
FC(F)(F)c1ccc(N2CCOCC2)c(Nc2nc3ccccc3n3cnnc23)c1,2,2%,2.5*,4,1,i
c1ccc2sc(SN3CCOCC3)nc2c1,12,9%,1.1,15,1,i
CC(C)Cn1cc(C(=O)NCC2CCCO2)c2c3ccccc3n(C)c2c1=O (configuration not stated),13,9%,2.5*,11,1,i
COc1ccc(CCn2c(=N)c(C(=O)NCc3ccco3)cc3c(=O)n4ccccc4nc32)cc1OC,6,3%,1.1,3,1,i
CN(C)C(=O)N1CCCC(C(=O)NCc2cccs2)C1 (configuration not stated),21,7%,0.98,0,0.99,i
Cn1nnc(NC(=O)C(c2ccccc2)c2ccccc2)n1,7,4%,1.1,4,1,i
O=C(c1cccn2c(=O)c3cc(Cl)ccc3nc12)N1CCOCC1,13,2%,3.3*,1,1.1,.
CCN(CC(=O)Nc1cccc(OC)c1)C(=O)C1CCN(C(=O)Nc2ccccc2)CC1,6,2%,1,0,0.99,i
Cn1c(/N=C/c2c[nH]c3ccccc23)nc2ccccc21,0,5%,1.1,14,1.1,i
COCCN1C=C(C(=O)OC)C(c2cc(Br)c(OC)c(OC)c2)C(C(=O)OC)=C1,4,6%,2.3*,8,1.1,.
O=C(Nc1ccccc1)c1ccccc1O,19,13%,2.1*,6,1.1,.
COc1ccc2nc(NC(=O)C3CCCN(S(=O)(=O)c4cccc5nsnc45)C3)sc2c1 (configuration not stated),8,4%,1,7,0.98,i
O=C1c2ccccc2NC2CCCCCN12 (configuration not stated),13,3%,3*,9,0.99,.
CC(C)[C@H](NC(=O)OC(C)(C)C)c1nnc(SCC(=O)Nc2ccc(Br)cc2)o1,0,3%,1,6,1,i
SMILES,Spn PMK inh,NADH enzymes,Autofluor 339,Spn MK inh,A340 absorber,DPM-DC inhibit
CCCCN(Cc1cc2cc(OC)ccc2[nH]c1=O)C(=O)COc1ccccc1,7,4%,1.9,8,1,i
CCN(CCCNC(=O)C1CCCN(S(=O)(=O)c2cnc[nH]2)C1)c1ccccc1 (configuration not stated),3,3%,1,7,0.99,i
O=c1[nH]c(N2CCc3ccccc3C2)nc2c1CCCC2,6,5%,1.1,8,1,i
Cc1ccc(OCCSc2nnc(-c3ccncc3)n2C)cc1,11,4%,1.1,0,1,i
NS(=O)(=O)c1ccc(NC(=O)c2ccccc2C(=O)N2CCCCC2)cc1,12,6%,1.1,0,1,i
c1csc(-c2nnsc2-c2nc3ccccc3[nH]2)c1,8,3%,1.2,2,1,i
CCOC(=O)C1CCCCN1Cc1ccc(F)c(Br)c1 (configuration not stated),0,15%,1.1,45*,1,i
O=C(CN1C(=O)NC2(CCc3ccccc32)C1=O)c1ccc2c(c1)OCCO2 (configuration not stated),16,7%,1.2,4,1,i
CN1C(=O)OC2(C)CCc3ccccc3C12C (configuration not stated),31*,10%,1.1,0,1,i
CCC1C(=O)n2nc(-c3ccccc3)cc2N=C1C (configuration not stated),15,6%,2*,3,0.99,i
CC1=CC(C#N)(C#N)C(C#N)(C#N)C(c2ccccc2)N1 (configuration not stated),10,16%,3.1*,11,1,i
CCCCn1c(SCC(=O)NCc2ccco2)nc2ccc(N3CCOCC3)cc2c1=O,3,12%,3.8*,3,1.1,i
CCCOc1cccc(C2C(C(=O)c3ccc(C)o3)=C(O)C(=O)N2CCCN(C)C)c1 (configuration not stated),8,3%,1.1,0,1,i
Cn1nnc2c(NCc3ccco3)nccc21,0,1%,2.1*,1,1,.
O=c1[nH]c2cc3c(cc2cc1C(c1nnnn1Cc1ccccc1)N1CCCc2ccccc21)OCO3 (configuration not stated),13,3%,1.4,0,1,i
COc1ccc(Cn2c(SCC(=O)NCc3ccco3)nc3ccsc3c2=O)cc1,4,3%,1.1,6,1,i
Cc1noc(C)c1CSc1ccccc1C(=O)Nc1nccs1,11,4%,1.1,2,1,i
COc1cc(-c2c(C#N)c(N)nc3c2c(C)nn3-c2ccc(C)c(C)c2)cc(OC)c1OC,3,2%,3.8*,0,1.1,.
Cc1sc2nc3ccc(N4CCCCC4)nn3c(=O)c2c1C,7,4%,2.4*,4,1.1,i
Cc1cccc(C)c1NC(=O)CSc1nnc(CCCCCNC(=O)OC(C)(C)C)o1,6,4%,1.2,6,1.1,i
CC1(C(=O)N(c2ccccc2)C(C(=O)NC2CCCC2)c2ccccn2)CC(=O)N=C2C=CC=CN21 (configuration not stated),16,12%,4.7*,7,1.1,.
Cc1cc(C)c(C#N)c(N2CCSCC2)n1,11,13%,2.7*,10,1,i
